# Measurements as given in PMC7862700, “An all-to-all approach to the identification of sequence-specific readers for epigenetic DNA modifications on cytosine”.
# Legend:
# Experiment in all cases: DAPPL (digital affinity profiling via proximity ligation, sequencing); 10 mM Tris-HCl pH 7.5, 50 mM NaCl, 1 mM DTT, 4% glycerol, room temperature, 30 min; GST-TFs on glutathione beads, 16-mer random dsDNA library, 0.1% formaldehyde crosslink after washing; high values mean tight binding
# Details in all cases: protein: recombinant; tags: N-terminal GST; dsDNA, one strand shown
# FLI1 = molecular target: T1, FLI1 (Homo sapiens, UniProt Q01543 1-452)
# T1 sequence: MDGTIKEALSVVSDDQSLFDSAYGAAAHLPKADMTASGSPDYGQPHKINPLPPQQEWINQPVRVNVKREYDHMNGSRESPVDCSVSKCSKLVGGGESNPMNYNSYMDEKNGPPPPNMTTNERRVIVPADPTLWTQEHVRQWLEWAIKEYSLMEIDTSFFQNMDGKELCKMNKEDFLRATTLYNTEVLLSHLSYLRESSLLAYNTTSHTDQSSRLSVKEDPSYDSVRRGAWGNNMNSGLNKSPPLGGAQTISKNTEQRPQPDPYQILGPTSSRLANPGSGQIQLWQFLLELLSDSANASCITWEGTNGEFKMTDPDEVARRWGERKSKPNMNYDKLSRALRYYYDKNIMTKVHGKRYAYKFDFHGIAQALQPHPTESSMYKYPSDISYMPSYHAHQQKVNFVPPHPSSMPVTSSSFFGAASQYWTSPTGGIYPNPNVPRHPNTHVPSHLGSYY
# Summary of the method: (§1)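 Binding signal is defined as a hexamer's read frequency for one factor over its frequency for the tag-only sample. To obtain reads, GST-fused human transcription factors were expressed in yeast, captured on glutathione beads, barcoded with DNA and pooled with that sample. Pools met 200 nmole of a 16-mer random double-stranded DNA library in Tris/NaCl/DTT/glycerol buffer for 30 min at room temperature before washing, 0.1% formaldehyde crosslinking, proximity ligation (BsaI/T4 ligase, 1 h, 37 °C), PCR and Illumina NextSeq500 sequencing.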
# ELK1 = molecular target: T2, ELK1 (Homo sapiens, UniProt P19419 1-428)
# T2 sequence: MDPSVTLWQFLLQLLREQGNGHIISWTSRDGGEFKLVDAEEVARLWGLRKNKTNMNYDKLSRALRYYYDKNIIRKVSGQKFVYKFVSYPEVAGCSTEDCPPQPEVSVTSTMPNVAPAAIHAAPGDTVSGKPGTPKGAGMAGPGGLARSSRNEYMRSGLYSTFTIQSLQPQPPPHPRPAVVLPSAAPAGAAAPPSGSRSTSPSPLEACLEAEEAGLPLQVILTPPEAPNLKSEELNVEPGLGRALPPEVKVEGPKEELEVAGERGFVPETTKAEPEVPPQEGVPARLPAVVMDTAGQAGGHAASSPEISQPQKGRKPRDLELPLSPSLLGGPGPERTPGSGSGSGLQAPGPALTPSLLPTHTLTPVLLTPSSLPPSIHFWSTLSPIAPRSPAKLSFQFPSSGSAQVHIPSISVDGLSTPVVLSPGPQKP
# Summary of the method: as §1
# GABPA = molecular target: T3, GABPA (Homo sapiens, UniProt Q06546 1-454)
# T3 sequence: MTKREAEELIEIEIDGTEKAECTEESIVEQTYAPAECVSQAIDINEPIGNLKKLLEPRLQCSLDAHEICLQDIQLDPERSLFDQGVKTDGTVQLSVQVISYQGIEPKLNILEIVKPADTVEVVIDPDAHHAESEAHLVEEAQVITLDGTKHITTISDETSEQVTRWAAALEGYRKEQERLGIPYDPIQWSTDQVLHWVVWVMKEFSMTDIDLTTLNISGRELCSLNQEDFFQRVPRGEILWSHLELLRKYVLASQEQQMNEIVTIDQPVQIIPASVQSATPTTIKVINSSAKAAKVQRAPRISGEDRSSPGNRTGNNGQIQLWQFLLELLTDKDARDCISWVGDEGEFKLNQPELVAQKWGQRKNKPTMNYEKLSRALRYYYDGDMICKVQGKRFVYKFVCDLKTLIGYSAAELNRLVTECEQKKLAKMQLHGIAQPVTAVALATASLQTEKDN
# Summary of the method: as §1
# ERG = molecular target: T4, ERG (Homo sapiens, UniProt P11308 1-479)
# T4 sequence: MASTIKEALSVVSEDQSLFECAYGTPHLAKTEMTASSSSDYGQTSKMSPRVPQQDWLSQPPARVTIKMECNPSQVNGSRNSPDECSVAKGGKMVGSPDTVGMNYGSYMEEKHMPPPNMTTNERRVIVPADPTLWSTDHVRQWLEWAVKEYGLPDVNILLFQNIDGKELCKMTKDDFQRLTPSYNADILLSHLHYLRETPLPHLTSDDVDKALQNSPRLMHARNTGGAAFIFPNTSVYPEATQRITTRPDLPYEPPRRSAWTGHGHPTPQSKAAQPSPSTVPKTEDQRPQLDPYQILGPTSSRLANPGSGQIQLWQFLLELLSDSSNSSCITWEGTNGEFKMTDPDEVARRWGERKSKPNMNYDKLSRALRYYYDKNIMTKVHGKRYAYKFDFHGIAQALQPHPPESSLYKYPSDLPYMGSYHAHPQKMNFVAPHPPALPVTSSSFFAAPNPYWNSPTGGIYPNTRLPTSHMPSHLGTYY
# Summary of the method: as §1
# ELF1 = ELF1 (Homo sapiens, UniProt P32519 1-619)
# Summary of the method: as §1
# EHF = molecular target: T5, EHF (Homo sapiens, UniProt Q9NZC4 1-300)
# T5 sequence: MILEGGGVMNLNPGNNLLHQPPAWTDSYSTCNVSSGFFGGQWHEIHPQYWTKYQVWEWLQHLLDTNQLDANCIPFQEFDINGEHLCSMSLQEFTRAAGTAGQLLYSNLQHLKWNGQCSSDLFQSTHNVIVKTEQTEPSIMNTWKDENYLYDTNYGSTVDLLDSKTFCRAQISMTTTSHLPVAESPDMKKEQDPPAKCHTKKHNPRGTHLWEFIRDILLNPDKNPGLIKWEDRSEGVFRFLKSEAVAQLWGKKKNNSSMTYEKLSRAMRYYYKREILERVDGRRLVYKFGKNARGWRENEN
# Summary of the method: as §1
# SPI1 = SPI1 (Homo sapiens, UniProt P17947 1-270)
# Summary of the method: as §1
# SPIB = SPIB (Homo sapiens, UniProt Q01892 1-262)
# Summary of the method: as §1
# ELK3 = molecular target: T6, ELK3 (Homo sapiens, UniProt P41970 1-407)
# T6 sequence: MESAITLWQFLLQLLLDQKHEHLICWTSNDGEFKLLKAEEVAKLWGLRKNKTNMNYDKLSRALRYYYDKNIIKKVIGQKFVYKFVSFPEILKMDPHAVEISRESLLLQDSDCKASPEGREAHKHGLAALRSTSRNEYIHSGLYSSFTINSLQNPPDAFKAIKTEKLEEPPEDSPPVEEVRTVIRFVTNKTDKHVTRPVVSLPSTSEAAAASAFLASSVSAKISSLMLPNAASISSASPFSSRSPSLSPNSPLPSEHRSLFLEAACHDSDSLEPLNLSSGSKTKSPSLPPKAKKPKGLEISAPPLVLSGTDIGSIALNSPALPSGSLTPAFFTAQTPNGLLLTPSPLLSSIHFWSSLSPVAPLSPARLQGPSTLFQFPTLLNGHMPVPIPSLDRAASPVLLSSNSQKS
# Summary of the method: as §1
# Sequence of ELF1 (P32519 whole entry): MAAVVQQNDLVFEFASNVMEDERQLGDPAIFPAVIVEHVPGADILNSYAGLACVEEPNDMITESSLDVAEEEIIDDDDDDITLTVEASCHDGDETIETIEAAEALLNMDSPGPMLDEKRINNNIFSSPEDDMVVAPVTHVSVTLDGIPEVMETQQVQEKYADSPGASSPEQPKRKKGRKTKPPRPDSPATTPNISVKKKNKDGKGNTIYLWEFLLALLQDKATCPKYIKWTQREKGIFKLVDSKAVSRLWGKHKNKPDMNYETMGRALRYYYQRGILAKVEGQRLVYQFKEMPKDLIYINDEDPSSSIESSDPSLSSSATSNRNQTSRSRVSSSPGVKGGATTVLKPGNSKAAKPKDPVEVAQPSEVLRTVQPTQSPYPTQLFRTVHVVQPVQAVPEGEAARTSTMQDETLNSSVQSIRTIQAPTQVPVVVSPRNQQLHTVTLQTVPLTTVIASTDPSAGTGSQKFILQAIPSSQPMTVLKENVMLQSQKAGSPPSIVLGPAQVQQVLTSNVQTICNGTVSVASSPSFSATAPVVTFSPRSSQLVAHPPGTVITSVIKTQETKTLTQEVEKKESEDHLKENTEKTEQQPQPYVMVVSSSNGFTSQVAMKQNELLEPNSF
# Sequence of SPIB (Q01892 whole entry): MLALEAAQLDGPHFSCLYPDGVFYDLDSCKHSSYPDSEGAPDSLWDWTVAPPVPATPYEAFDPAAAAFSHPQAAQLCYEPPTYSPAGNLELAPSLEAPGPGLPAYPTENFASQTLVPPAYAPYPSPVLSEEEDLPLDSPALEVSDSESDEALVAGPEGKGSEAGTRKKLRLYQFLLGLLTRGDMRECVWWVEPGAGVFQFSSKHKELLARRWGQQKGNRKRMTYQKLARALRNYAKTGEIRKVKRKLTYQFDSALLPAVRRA
Sequence,binding signal (FLI1),binding signal (ELK1),binding signal (GABPA),binding signal (ERG),binding signal (ELF1),binding signal (EHF),binding signal (SPI1),binding signal (SPIB),binding signal (ELK3)
TAGAAA,"1.1 fold enrichment (6-mer frequency, TF over GST control)","1.03 fold enrichment (6-mer frequency, TF over GST control)","1.02 fold enrichment (6-mer frequency, TF over GST control)","1.04 fold enrichment (6-mer frequency, TF over GST control)","1.09 fold enrichment (6-mer frequency, TF over GST control)","1.07 fold enrichment (6-mer frequency, TF over GST control)","1.11 fold enrichment (6-mer frequency, TF over GST control)","1.11 fold enrichment (6-mer frequency, TF over GST control)","1.09 fold enrichment (6-mer frequency, TF over GST control)"
ATCTAC,"1.2 fold enrichment (6-mer frequency, TF over GST control)","1.38 fold enrichment (6-mer frequency, TF over GST control)","1.22 fold enrichment (6-mer frequency, TF over GST control)","1.2 fold enrichment (6-mer frequency, TF over GST control)","1.34 fold enrichment (6-mer frequency, TF over GST control)","1.25 fold enrichment (6-mer frequency, TF over GST control)","1.34 fold enrichment (6-mer frequency, TF over GST control)","1.35 fold enrichment (6-mer frequency, TF over GST control)","1.27 fold enrichment (6-mer frequency, TF over GST control)"
CACAAA,"1.06 fold enrichment (6-mer frequency, TF over GST control)","1.06 fold enrichment (6-mer frequency, TF over GST control)","1.12 fold enrichment (6-mer frequency, TF over GST control)","1.12 fold enrichment (6-mer frequency, TF over GST control)","1.13 fold enrichment (6-mer frequency, TF over GST control)","1.11 fold enrichment (6-mer frequency, TF over GST control)","1.13 fold enrichment (6-mer frequency, TF over GST control)","1.04 fold enrichment (6-mer frequency, TF over GST control)","1.19 fold enrichment (6-mer frequency, TF over GST control)"
TCAAAG,"1.08 fold enrichment (6-mer frequency, TF over GST control)","1.01 fold enrichment (6-mer frequency, TF over GST control)","1.13 fold enrichment (6-mer frequency, TF over GST control)","1.09 fold enrichment (6-mer frequency, TF over GST control)","1.19 fold enrichment (6-mer frequency, TF over GST control)","1.02 fold enrichment (6-mer frequency, TF over GST control)","1.1 fold enrichment (6-mer frequency, TF over GST control)","1.11 fold enrichment (6-mer frequency, TF over GST control)","1.15 fold enrichment (6-mer frequency, TF over GST control)"
ATATTT,"1.6 fold enrichment (6-mer frequency, TF over GST control)","1.54 fold enrichment (6-mer frequency, TF over GST control)","1.55 fold enrichment (6-mer frequency, TF over GST control)","1.53 fold enrichment (6-mer frequency, TF over GST control)","1.55 fold enrichment (6-mer frequency, TF over GST control)","1.56 fold enrichment (6-mer frequency, TF over GST control)","1.43 fold enrichment (6-mer frequency, TF over GST control)","1.51 fold enrichment (6-mer frequency, TF over GST control)","1.47 fold enrichment (6-mer frequency, TF over GST control)"
ACAACA,"1.22 fold enrichment (6-mer frequency, TF over GST control)","1.24 fold enrichment (6-mer frequency, TF over GST control)","1.23 fold enrichment (6-mer frequency, TF over GST control)","1.2 fold enrichment (6-mer frequency, TF over GST control)","1.29 fold enrichment (6-mer frequency, TF over GST control)","1.24 fold enrichment (6-mer frequency, TF over GST control)","1.18 fold enrichment (6-mer frequency, TF over GST control)","1.19 fold enrichment (6-mer frequency, TF over GST control)","1.19 fold enrichment (6-mer frequency, TF over GST control)"
AAGTTG,"1.09 fold enrichment (6-mer frequency, TF over GST control)","1.07 fold enrichment (6-mer frequency, TF over GST control)","1.1 fold enrichment (6-mer frequency, TF over GST control)","1.08 fold enrichment (6-mer frequency, TF over GST control)","1.08 fold enrichment (6-mer frequency, TF over GST control)","1.14 fold enrichment (6-mer frequency, TF over GST control)","1.13 fold enrichment (6-mer frequency, TF over GST control)","1.1 fold enrichment (6-mer frequency, TF over GST control)","1.11 fold enrichment (6-mer frequency, TF over GST control)"
TATATG,"1.28 fold enrichment (6-mer frequency, TF over GST control)","1.38 fold enrichment (6-mer frequency, TF over GST control)","1.3 fold enrichment (6-mer frequency, TF over GST control)","1.36 fold enrichment (6-mer frequency, TF over GST control)","1.43 fold enrichment (6-mer frequency, TF over GST control)","1.34 fold enrichment (6-mer frequency, TF over GST control)","1.41 fold enrichment (6-mer frequency, TF over GST control)","1.36 fold enrichment (6-mer frequency, TF over GST control)","1.38 fold enrichment (6-mer frequency, TF over GST control)"
